Assay [1] in a line: qHTS assay to identify small molecule antagonists of the estrogen related receptor signaling pathway with the pleiotropic PPARgamma coactivator (PGC) from Tox21 10K library - cell viability counter screen (AID 1224840; active means well fitted cell-killing curve with a large enough effect in the repeat runs, not every such curve was filed as active; further: nearly all actives have a fitted effect of over 40% in size). The method, boiled down:
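Following seeding of 2,000 PGC/ERR cells/well and 6 hours' incubation, test compounds were delivered in DMSO. The plates then sat 17.5 hours at 37 C before a fluorogenic live-cell protease reagent (CellTiter-Fluor) was read after 30 min.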
On the technique in general: qHTS replaces the single test concentration by a dilution series.

Assay [2] in a line: qHTS assay to identify small molecule antagonists of the estrogen related receptor signaling pathway with the pleiotropic PPARgamma coactivator (PGC) from Tox21 10K library (AID 1224841; call rule not given here; further: series mostly up to about 92 µM; actives are mostly falling curves and most rising ones were filed inactive; nearly all actives have a fitted effect of over 50% in size). The essentials: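 qHTS antagonist format: PGC/ERR cells, 2k/well, compound in DMSO by pin transfer after 6 h attachment, 18 h treatment at 37 C, One-Glo luminescence read at 30 min.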
The nature of assay [3]: qHTS assay to identify small molecule agonists of the estrogen related receptor signaling pathway with the pleiotropic PPARgamma coactivator (PGC) from Tox21 10K library (AID 1224842). Further: nearly all actives have a fitted effect of over 15% in size. The essentials: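 PGC/ERR reporter cells (NTP line) were seeded 2,000 per well, rested 6 h at 37 C/5% CO2, then pin-dosed with compounds in DMSO for 18 h at 37 C; luciferase read by One-Glo luminescence after 30 min at room temperature.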

Assay [4] in a line: qHTS assay to identify small molecule agonists of the hypoxia (HIF-1) signaling pathway - cell viability counter screen (AID 1224844; calls by dose curve; further: nearly all actives have a fitted effect of over 50% in size). The method, boiled down:
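Cells (HRE-bla ME-180, 2,000 per well) sat 5 hrs at 37C, got compound for 17 hrs, were read for CCF4-AM FRET, and were finally lysed with CellTiter-Glo for a 30 min room-temperature luminescence read.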

Assay [5] is described as follows: qHTS assay to identify small molecule agonists of H2AX (AID 1224845; active means well fitted activation curve with a large enough effect in the signal ratio in the repeat runs, not every such curve was filed as active; the % refers to the signal ratio). The essentials: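 Wild-type CHO-K1 cells plated overnight, then exposed 3 hr at 37C to compounds at 15 concentrations (0.76% DMSO). Lysed, then HTRF anti-pH2AX(S139)-cryptate/anti-H2AX-d2 detection after 24 hr at room temperature; emissions 665 and 620 nm.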
Assay [6] in a line: qHTS assay to identify small molecule agonists of the hypoxia (HIF-1) signaling pathway (AID 1224846; active means well fitted activation curve with a large enough effect in the signal ratio in the repeat runs, not every such curve was filed as active; the % refers to the signal ratio). The essentials: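 A low-serum medium (0.5% dialyzed FBS) holding 2,000 HRE-bla ME-180 cells per well is preincubated for 5 hrs, dosed with compounds by pintool, and kept a further 17 hrs at 37C, 5% CO2 before CCF4-AM FRET detection of beta-lactamase.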
Assay [7] can be described thus: qHTS assay to identify small molecule antagonists of the estrogen related receptor (ERR) signaling pathway from Tox21 library (AID 1224848). Further: nearly all actives have a fitted effect of over 50% in size. Further: potency means the concentration at half of the fitted maximal effect. The essentials:
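Screening used an ERR reporter line supplied by NTP, exposed for 18 h at 37 C to library compounds delivered in DMSO. Signal was luciferase luminescence developed with ONE-Glo at room temperature for 30 min.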

Assay [8] is described as follows: qHTS assay to identify small molecule agonists of the estrogen related receptor (ERR) signaling pathway from Tox21 library (AID 1224849; calls by dose curve; further: nearly all actives have a fitted effect of over 15% in size). The method, boiled down:
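Screening used an NTP-provided ERR luciferase cell line. Compounds in DMSO were added 6 h after seeding and left 18 h at 37 C before a 30 min ONE-Glo step and luminescence reading.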

Assay [9] is described as follows: qHTS RealTime-Glo MT Cell Viability Assay in HepG2 cells - 24 hour (AID 1224867). Further: nearly all actives have a fitted effect of over 50% in size. The method, boiled down:
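Luminescence read-out: viable HepG2 cells reduce a prosubstrate to a NanoLuc substrate, giving a signal proportional to live cell number. Reads taken at 0, 8, 16, 24, 32 and 40 h of compound exposure at 37 C.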

Assay [10] is described as follows: qHTS RealTime-Glo MT Cell Viability Assay in HEK293 cells - 32 hour (AID 1224868). The method, boiled down: (§1)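 Nonlytic real-time viability readout: viable cells convert prosubstrate to NanoLuc substrate, giving luminescence proportional to live cell number. HEK293, 600 cells/well, compound added after 5 h, continuous culture at 37 C.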
Assay [11] is described as follows: A CellTox Green Cytotoxicity Assay to monitor cytotoxicity in HEK293 cells - 0 hour (AID 1224869). Further: nearly all actives have a fitted effect of over 50% in size. The essentials:
(§2)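 Fluorescence intensity, read at 0, 8, 16, 24, 32 and 40 h of compound treatment, reflected dye binding to DNA of dead HEK293 cells; compounds (23 nL, DMSO) were added 5 h after plating cells with reagent.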

Assay [12] in a line: qHTS RealTime-Glo MT Cell Viability Assay in HepG2 cells - 40 hour (AID 1224870). Further: nearly all actives have a fitted effect of over 50% in size. The essentials:
(§3)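 HepG2 cells mixed with RealTime-Glo MT reagents (NanoLuc plus cell-permeant prosubstrate) were seeded at 600 cells/well, incubated 5 h at 37 C/5% CO2, then pinned with compounds in DMSO; nonlytic luminescence tracked viability during 40 h treatment.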

Assay [13] in a line: A CellTox Green Cytotoxicity Assay to monitor cytotoxicity in HEK293 cells - 40 hour (AID 1224871). Further: nearly all actives have a fitted effect of over 45% in size. The method, boiled down: as §2
Assay [14] is described as follows: qHTS RealTime-Glo MT Cell Viability Assay in HEK293 cells - 16 hour (AID 1224872). The essentials: as §1
Assay [15] is described as follows: qHTS RealTime-Glo MT Cell Viability Assay in HepG2 cells - 8 hour (AID 1224873). Further: nearly all actives have a fitted effect of over 55% in size. The method, boiled down:
as §3

Assay [16] is described as follows: qHTS RealTime-Glo MT Cell Viability Assay in HEK293 cells - 40 hour (AID 1224874). Further: nearly all actives have a fitted effect of over 50% in size. Conditions: RealTime-Glo luminescence; max response: stronger effect = lower value. The essentials: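 Viable HEK293 cells reduce a cell-permeant prosubstrate; the product diffuses out and is consumed by NanoLuc in the medium to give light. Compounds went in after a 5 h incubation and plates were read over the treatment course.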

Assay [17] is described as follows: A CellTox Green Cytotoxicity Assay to monitor cytotoxicity in HEK293 cells - 24 hour (AID 1224875). Further: series mostly up to about 77 µM; nearly all actives have a fitted effect of over 45% in size. The essentials:
as §2

Assay [18] addresses Thyrotropin receptor (Homo sapiens) (UniProt P16473). Kind of assay: qHTS assay to identify small molecule agonists of the thyroid stimulating hormone receptor (TSHR) signaling pathway (AID 1224843; calls by dose curve; further: nearly all actives have a fitted effect of over 45% in size). The method, boiled down:
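Cell line HEK293 with TSHR; density 800/well. Exposure 30 min RT. Readout HTRF cAMP (cAMP-d2/anti-cAMP-cryptate), 1 h RT before reading.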

A short description of assay [19]: qHTS assay to identify small molecule agonists of H2AX - cell viability counter screen (AID 1224847; calls by dose curve; further: top concentration of the series differs between compounds; nearly all actives have a fitted effect of over 30% in size). The essentials:
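Cells plated first: CHO-K1, 1000 per well in 10% FBS medium, incubated overnight at 37C. Then 15-point compound titration added (final DMSO 0.76%) for 3 hr. Finally CellTiter-Glo added and luminescence read.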

Molecules are shown by their SMILES. Values without a mark were called inactive. Records with an inconclusive call do not appear. Active and inactive are the calls of the source. Unless noted, the call rests on the fitted dose curve; in most records, active means well fitted curve in the direction sought with a large enough effect in the repeat runs; inconclusive means weak or mixed curves; inactive means no such curve, though single readings can be large; an effect the other way counts as inactive or inconclusive.
On the % scale 0 is the no-effect control and ±100 the full control effect.

Chain of Thyrotropin receptor (Homo sapiens) (P16473 whole entry, looked up): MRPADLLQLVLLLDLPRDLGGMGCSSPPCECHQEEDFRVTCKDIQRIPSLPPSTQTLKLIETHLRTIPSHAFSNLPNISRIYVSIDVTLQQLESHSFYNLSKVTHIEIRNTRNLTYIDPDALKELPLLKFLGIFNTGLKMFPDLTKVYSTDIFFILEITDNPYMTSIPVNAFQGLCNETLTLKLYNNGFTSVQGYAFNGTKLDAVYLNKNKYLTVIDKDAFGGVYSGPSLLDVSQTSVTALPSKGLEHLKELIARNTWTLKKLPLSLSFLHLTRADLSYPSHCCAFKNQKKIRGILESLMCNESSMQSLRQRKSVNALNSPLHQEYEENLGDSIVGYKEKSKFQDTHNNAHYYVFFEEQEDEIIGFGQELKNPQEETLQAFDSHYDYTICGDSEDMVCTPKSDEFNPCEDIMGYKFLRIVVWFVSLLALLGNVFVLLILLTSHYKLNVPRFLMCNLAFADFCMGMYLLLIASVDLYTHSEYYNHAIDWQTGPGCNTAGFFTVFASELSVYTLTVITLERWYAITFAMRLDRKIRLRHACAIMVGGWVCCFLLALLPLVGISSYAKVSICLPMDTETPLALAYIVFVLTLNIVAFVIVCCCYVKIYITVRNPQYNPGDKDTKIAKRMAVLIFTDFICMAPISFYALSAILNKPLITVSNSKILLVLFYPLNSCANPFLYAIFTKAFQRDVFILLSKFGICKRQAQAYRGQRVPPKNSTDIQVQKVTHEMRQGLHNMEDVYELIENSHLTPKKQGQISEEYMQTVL

Consider `CCCOCCOCCOCCO`, for which the call in assay [1], in assay [3], in assay [4], in assay [5], in [6] and in assay [8] was inactive. Further, the compound was classed as inactive in assay [9], in assay [12] and in assay [15]. Besides, the Potency result in assay [2], in assay [7], in [10], in assay [11], in assay [13] and in assay [14] was “inactive” each time. For the same compound, the Potency result in assay [17] is “inactive”. In assay [16], the max response is -22.3%.
For the compound `CC(=O)Nc1ncc([N+](=O)[O-])s1`, the result in [1], in [3], in [18], in assay [4], in assay [5] and in assay [6] was inactive. For the same compound, the result in assay [9] and in assay [15] was inactive. The Potency entry in assay [19], in assay [7], in assay [10], in [11], in [13] and in assay [14] was “inactive” in each case. The Potency entry in [17] is “inactive”. Further, the max response in assay [16] is 0.8%.
Turning to `CCCCCCCCCCC`, the call in assay [1], in [3], in [18], in [4], in [5] and in [8] was inactive. In addition, the compound was called inactive in assay [9] and in assay [15]. Moreover, the Potency result in assay [2], in assay [7], in assay [10], in assay [11], in [13] and in assay [14] was “inactive” throughout. In addition, the Potency entry in assay [17] was “inactive”. Also, the max response in assay [16] is -0.764%.
With `C=C(C)C(=O)OCCCCCCOC(=O)C(=C)C`, the compound was classed as inactive in assay [1], in assay [3], in [4], in [5], in [6] and in assay [8]. Moreover, the result in assay [9] and in [15] was inactive. The Potency entry in assay [2], in assay [7], in [10], in assay [11], in [13] and in assay [14] was “inactive” throughout. Also, the Potency entry in assay [17] was “inactive”. Besides, in assay [16], the max response is 6.48%.
`CC(=O)Nc1ccc(C)cc1`: the outcome in assay [1], in assay [3], in assay [4], in [5], in assay [6] and in assay [8] was inactive. The compound was called inactive in assay [9] and in assay [15]. For the same compound, the Potency entry in [2], in assay [7], in [10], in assay [11], in assay [13] and in assay [14] was “inactive” each time. Moreover, the max response in assay [16] is -5.67%.
With `Cc1nc(C)nc(N2C[C@@H](C)N(c3ccnc([C@@H](C)O)n3)[C@@H](C)C2)n1`, the compound was called inactive in assay [1], in assay [3], in [18], in assay [4], in assay [5] and in assay [6]. Besides, the compound was called inactive in [8], in assay [9], in [12] and in [15]. Besides, the Potency result in assay [19], in [10], in assay [11], in [13], in assay [14] and in assay [17] was “inactive” in each case. Also, in assay [7], the Potency is 13.3 µM (active). Further, the max response in assay [16] is 9.39%.
Turning to `CC(=O)/C=C/c1ccco1`, the compound was classed as inactive in [1], in assay [3], in [18], in assay [4], in assay [5] and in assay [6]. Further, the compound was called inactive in assay [8], in assay [9], in [12] and in assay [15]. The Potency entry in assay [19], in assay [7], in assay [10], in assay [11], in assay [13] and in assay [14] was “inactive” each time. Besides, the Potency result in [17] was “inactive”. In [16], the max response was 7.79%.
